# Results as given in PubChem BioAssay AID504577 (NMMLSC, 2011).
# Out of some 350,000 compounds screened, about 1,300 (0.37%) were called active. This is one part of a sample in which actives are shown more often than they occur. Values without a mark were called inactive. Cut-off read from the data, not from the text of the source: active = response mostly above about 7.3% (no sharp cut-off); inactive = mostly below about 5.4%.
# Test: regulators of yeast V-ATPase proton pumping, primary screen, pHLuorin cytosolic pH fluorescence (AID 504577); note: actives read high
# Details: S. cerevisiae, at 10 µM, stronger effect = higher value
row,SMILES,response
1,C/C(CC(=O)N1CCN(C=O)CC1)=N\NC(=O)c1ccc(Br)cc1,1.52%
2,Cc1ccc(S(=O)(=O)Nc2ccc3c(c2)C(=O)N([C@H](C)CO)C[C@@H](C)[C@@H](CN(C)C(=O)Nc2cccc4ccccc24)O3)cc1,-0.92%
3,CN(C)S(=O)(=O)c1ccc(N2CCCC2=O)c([N+](=O)[O-])c1,-0.02%
4,O=C(COc1cc2oc(=O)c3c(c2cc1Cl)CCC3)NCCCN1CCOCC1,9.9% (active)
5,CCCc1cc(=O)oc2cc(OCC(=O)Nc3ccc(CN4CCOCC4)cc3)c(Cl)cc12,-2.48%
6,CC1(C)CC(=O)C(C=NCCN2CCN(C(=S)Nc3cccc(Cl)c3)CC2)=C(O)C1,-5.71%
7,Nc1nc(NC(=O)/C=C/c2ccc(F)cc2)nn1-c1ccccc1,-1.87%
8,O=S(=O)(c1ccc(-c2ccno2)s1)N1CCCCC1,9.43% (active)
9,O=C(Nc1ccc(N2CCOCC2)cc1)c1ccc(-c2ccccc2[N+](=O)[O-])o1,-1.06%
10,CCNC(=S)N1CCN(CCN=CC2=C(O)CC(C)(C)CC2=O)CC1,20.1% (active)
11,O=C(CSc1ccccc1)Nc1cccc(S(=O)(=O)N2CCOCC2)c1,0.62%
12,N#Cc1c(N2CCCCC2)nc(N)c2c(N)nc(SCC(=O)O)cc12,-4.11%
13,COc1cc(C2c3cc4c(cc3C(O)C3COC(=O)C23)OCO4)cc(OC)c1OC (centres undefined),1.36%
14,C[C@@H](O)c1nc2ccccc2n1N,0.82%
15,Cc1ccc(S(=O)(=O)/N=C(/Nc2ccc3[nH]c(=O)[nH]c3c2)c2ccccc2)cc1,-2.11%
16,O=C(C[C@@H]1C/C=C\CCC(=O)OC[C@@H]2CCCN2C1=O)NCCO,-3.85%
17,COCCNc1nc2nonc2nc1N(C)Cc1ccc(C)cc1,-1.45%
18,Cc1sc2ncnc(N3CCC(C(=O)Nc4nc5ccc(Cl)cc5s4)CC3)c2c1C,0.27%
19,CC(=O)C1=C(C)NC(=O)NC1c1cc(Br)ccc1OCC#N (centres undefined),1.72%
20,CCN(CC(=O)Nc1c(F)cccc1F)C(=O)c1ccc(-c2ccc(C(C)=O)cc2)o1,0.89%
21,Cc1ccc(NC(=O)CSc2sc3c(O)cc(=O)[nH]c3c2C#N)cc1C,2.04%
22,Cc1cc(OC(=O)c2ccc(OC(C)C)cc2)c([N+](=O)[O-])c(=O)[nH]1,0.32%
23,COc1ccc(CCN2C(=O)N(c3ccc(OC)cc3)C(=O)C2CC(=O)Nc2ccc(OC)cc2)cc1 (centres undefined),9.93% (active)
24,CC(=O)Nc1c2c(nn1-c1ccc(C)cc1C)CS(=O)C2 (centres undefined),-4.1%
